Bioassay records as filed in PubChem.
ABHD5-PLIN5 inh – ABHD5-PLIN5 interaction inhibitors, primary screen, cell lysate, split luciferase complementation, luminescence. Split G. princeps luciferase complementation, 4 h. AID 602281, 2012. inhibition, % at 4 µM. hit rate 0.78% among 360,000;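 active = inhibition above the mean inhibition across every tested compound plus 3 SD, cut at about 22% in these data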
Target sequence (Q00G26 whole entry, looked up): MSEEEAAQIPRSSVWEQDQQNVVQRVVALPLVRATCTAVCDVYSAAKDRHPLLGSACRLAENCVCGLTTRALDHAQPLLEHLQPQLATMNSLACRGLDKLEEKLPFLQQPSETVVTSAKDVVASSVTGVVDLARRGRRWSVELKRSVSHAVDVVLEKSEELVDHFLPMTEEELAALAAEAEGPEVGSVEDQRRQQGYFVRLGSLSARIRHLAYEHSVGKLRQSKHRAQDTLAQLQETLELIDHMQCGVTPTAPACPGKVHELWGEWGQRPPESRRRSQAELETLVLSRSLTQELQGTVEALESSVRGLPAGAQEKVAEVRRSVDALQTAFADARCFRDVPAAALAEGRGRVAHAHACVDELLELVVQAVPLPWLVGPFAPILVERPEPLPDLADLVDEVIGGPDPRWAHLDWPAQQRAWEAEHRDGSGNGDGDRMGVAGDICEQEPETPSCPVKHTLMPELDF
Target sequence (Q8WTS1 whole entry, looked up): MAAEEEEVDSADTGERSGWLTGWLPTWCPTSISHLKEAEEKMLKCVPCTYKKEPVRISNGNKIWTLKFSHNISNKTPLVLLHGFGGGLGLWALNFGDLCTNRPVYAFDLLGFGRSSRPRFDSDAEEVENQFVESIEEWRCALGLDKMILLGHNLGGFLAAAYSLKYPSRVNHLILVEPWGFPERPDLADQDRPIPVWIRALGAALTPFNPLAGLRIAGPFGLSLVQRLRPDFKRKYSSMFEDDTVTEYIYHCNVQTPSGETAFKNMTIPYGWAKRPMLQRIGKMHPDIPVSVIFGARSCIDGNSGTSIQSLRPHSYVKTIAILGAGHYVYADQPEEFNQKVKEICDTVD
Exocytosis inh – LAMP-1 surface exposure blockers, TALL-104 cells – cell-based, flow cytometry, MLPCN library, primary screen; TALL-104 LAMP-1 surface exposure; cells stimulated with thapsigargin and PMA; inhibition, % at 10 µM; hit rate 0.66% among 360,000; AID 651702, 2012;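 active = inhibition above about 55%, limit read from the data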
Platelet DG rel – inhibitors of platelet dense granule secretion, primary screen, cell-based, MLPCN, human platelets; human platelet-rich plasma, SFLLRN dense granule ATP release, luminescence; inhibition, %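 (compounds screened at 7.5 µM in platelet-rich plasma)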; hit rate 0.22% among 300,000;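 active = mean replicate score, as percent of positive control, at or above 50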
Rce1 inhib – yeast Rce1p protease inhibitors, primary screen, biochemical, fluorescence, cell-free homogeneous. yeast membranes, quenched prenylated peptide cleavage fluorescence. hit rate 0.27% among 290,000. calls only. AID 2563, 2010;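 active = fall in fluorescence gain of 50% or more versus controls, with final raw signal at or below 3038400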
M18AAP inhibitor – PfM18AAP inhibitors, malaria aminopeptidase, primary screen, biochemical, QFRET, recombinant enzyme; hit rate 1.2% among 290,000; H-Glu-NHMec fluorogenic cleavage; M18 aspartyl aminopeptidase (Plasmodium falciparum 3D7); inhibition, % at 7.35 µM;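 active = inhibition above the campaign mean inhibition over all tested compounds plus 3 SD, cut at about 28% in these data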
Numbers stand for hits. The list is not random: actives were taken first. Their share in the collection is about 2.6%.

For O=c1cnnc(N/N=C/c2cccs2)[nH]1 the results were ABHD5-PLIN5 inh inactive, Exocytosis inh inactive, Platelet DG rel inactive, Rce1 inhib inactive and M18AAP inhibitor 30.2.
Screening CCCS(=O)(=O)N1CCC(C(=O)NCCN(CC)c2ccccc2)CC1 returned ABHD5-PLIN5 inh inactive, Exocytosis inh inactive, Platelet DG rel inactive, Rce1 inhib inactive and M18AAP inhibitor 31.
`COc1ccc(/C=C2\N=C(c3ccccc3)NNC2=O)cc1` gave ABHD5-PLIN5 inh inactive, Exocytosis inh inactive, Platelet DG rel inactive, Rce1 inhib inactive and M18AAP inhibitor inactive.
COc1cc(/C=C/c2[nH]c(=O)[nH]c(=O)c2[N+](=O)[O-])ccc1OCCC(C)C was read as ABHD5-PLIN5 inh inactive, Exocytosis inh inactive, Platelet DG rel inactive, Rce1 inhib inactive and M18AAP inhibitor inactive.
For COc1cc(C2c3[nH]c4ccccc4c3CCN2Cc2cn(C)nc2C)ccc1F (configuration not stated) the results were ABHD5-PLIN5 inh inactive, Exocytosis inh inactive, Platelet DG rel inactive, Rce1 inhib inactive and M18AAP inhibitor inactive.
O=C(CSc1nnc(-c2c[nH]c3ccccc23)o1)N(Cc1ccccc1)c1ccc(F)cc1 was read as ABHD5-PLIN5 inh inactive, Exocytosis inh 78, Platelet DG rel inactive, Rce1 inhib inactive and M18AAP inhibitor inactive.
COc1ccc(NC(=S)Nc2ccc3snnc3c2)cc1 was read as ABHD5-PLIN5 inh inactive, Exocytosis inh inactive, Platelet DG rel inactive, Rce1 inhib inactive and M18AAP inhibitor 30.3.
For CCn1c(SCC(=O)NC2CC2)nc2ccccc21 the results were ABHD5-PLIN5 inh inactive and Exocytosis inh inactive.
Screening C/C(=N/Nc1ncc(Br)cn1)c1ccc(Br)cc1 returned ABHD5-PLIN5 inh inactive, Exocytosis inh inactive, Platelet DG rel inactive, Rce1 inhib inactive and M18AAP inhibitor inactive.
For O=C(O)CC(C(=O)O)N1C(=O)/C(=C/C=C/c2ccco2)SC1=S (configuration not stated) the results were ABHD5-PLIN5 inh inactive, Exocytosis inh inactive, Platelet DG rel inactive, Rce1 inhib inactive and M18AAP inhibitor 31.
For CCN(Cc1ccccc1)S(=O)(=O)c1ccccc1Br the results were ABHD5-PLIN5 inh inactive and Exocytosis inh inactive.
Screening N#Cc1ccccc1Cn1cc(/C=N/Nc2ccc([N+](=O)[O-])cn2)c2ccccc21 returned ABHD5-PLIN5 inh inactive, Exocytosis inh inactive, Platelet DG rel inactive, Rce1 inhib inactive and M18AAP inhibitor inactive.
O=C(Oc1ccc[nH]c1=O)c1cc([N+](=O)[O-])cc([N+](=O)[O-])c1 was read as ABHD5-PLIN5 inh inactive, Exocytosis inh inactive, Platelet DG rel inactive, Rce1 inhib inactive and M18AAP inhibitor 30.0.
Cc1cc(NC(=O)Nc2ccc(Cl)cc2)n(C)n1 was read as ABHD5-PLIN5 inh inactive, Exocytosis inh inactive, Platelet DG rel inactive, Rce1 inhib inactive and M18AAP inhibitor inactive.
CCOc1ccc(C(=O)Nn2cnnc2)cc1OCC was read as ABHD5-PLIN5 inh inactive, Exocytosis inh inactive, Platelet DG rel inactive, Rce1 inhib inactive and M18AAP inhibitor 29.
For Cn1c(Cc2ccccc2)n[nH]c1=S the results were ABHD5-PLIN5 inh inactive, Exocytosis inh inactive, Platelet DG rel inactive, Rce1 inhib inactive and M18AAP inhibitor 30.
Cn1c(=O)c2[nH]c(-c3ccccc3Cl)c(O)c2n(C)c1=O was read as ABHD5-PLIN5 inh inactive, Exocytosis inh inactive, Platelet DG rel inactive, Rce1 inhib inactive and M18AAP inhibitor 44.
COc1ccc(C2NC(=O)c3n[nH]c(C)c32)c(OC)c1 (configuration not stated) was read as ABHD5-PLIN5 inh inactive, Exocytosis inh inactive, Platelet DG rel 62, Rce1 inhib inactive and M18AAP inhibitor inactive.
`COCCCNC1=C(Cl)C(=O)c2ccccc2C1=O` gave ABHD5-PLIN5 inh inactive, Exocytosis inh 56, Platelet DG rel inactive, Rce1 inhib inactive and M18AAP inhibitor inactive.
For COc1ccc(S(=O)(=O)Nc2cccc3c2O[C@H](CN(C)Cc2ccc(C(=O)O)cc2)[C@@H](C)CN([C@H](C)CO)C3=O)cc1 the results were ABHD5-PLIN5 inh inactive and Exocytosis inh inactive.
For COC(=O)/C=c1\[nH]c2nnc(C)n2c1=O the results were ABHD5-PLIN5 inh inactive, Exocytosis inh inactive, Platelet DG rel inactive, Rce1 inhib active and M18AAP inhibitor inactive.
